# Compounds without any hit were thinned out: in the full panel of roughly 79,000, 15% have a hit. Values without a mark were called inactive. The source made the active and inactive calls. Cut-off read from the data, not from the text of the source: active = growth inhibition above about 70%; inactive = the rest.
# Assay: NCI Yeast Anticancer Drug Screen. Data for the cln2 rad14 strain (AID 165);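 note: 0% = growth equal to vehicle treated cultures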
# Conditions: S. cerevisiae cln2 rad14 strain, at 50.0 µM, active compounds read high
# Summary of the method: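 cln2 rad14 yeast strain; compound exposure; growth inhibition read vs vehicle controls.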
row,Structure (SMILES),growth inhibition
1,CC1(c2nc3ccccc3[nH]2)CCC(C(=O)O)C(C)(C)O1 (configuration not stated),15.6%
2,Cc1nc(C(N)=O)c(=O)[nH]c1C,-22.9%
3,N#CC(C#N)=CNC(=S)Nc1ccc(Cl)c(Cl)c1,37.7%
4,NC(CC(=O)O)C(=O)OCc1cccc(N=Nc2ccccc2)c1 (configuration not stated),-3.2%
5,Cc1ccc(/C=N/n2c(Cc3ccccc3)n[nH]c2=O)cc1,11.8%
6,CC(C)=CCC/C(C)=C/CC/C(C)=C/C1CCC(=O)C1(C)C (configuration not stated),-16.6%
7,O=C(CSc1cc(Cl)c(Cl)cc1Cl)Nc1cccc(Cl)c1,-12.6%
8,COc1ccc(C2Cc3cc(OC)c(OC)cc3C(c3ccccc3)N2)cc1OC (configuration not stated),12.5%
9,COc1ccc(Cc2cn(C)cc(Cc3ccc(OC)cc3)c2=O)cc1,-7.45%
10,O=C1CCCC(c2ccccc2)O1 (configuration not stated),-67.5%
11,C[N+](C)(C)c1cc(Br)c(O)c(Br)c1,-2.75%
12,CCOC1(C)OC2OC(COC(C)=O)C(OC(C)=O)C(OC(N)=O)C2O1 (configuration not stated),-34%
13,CC(=O)Nc1c(Cl)cc(N)cc1Cl,9.85%
14,CCN(CC)c1ccc(C=O)cc1,-6.4%
15,C=CNC(=S)n1nc(-c2ccccc2NC(=O)C(F)(F)F)c(=O)n(C(=S)NC=C)c1=S,-0.55%
16,COc1cc(/C=C2\SC(=S)N(/C=C(/C#N)C(=O)c3ccc4ccccc4c3)C2=O)cc(OC)c1OC,3.45%
17,C#CCN(CC#C)C(=O)CCCCCCCCC=C,86% (active)

# Reference: PubChem BioAssay (NCI)
